High-throughput results (PubChem)
TROY NFkB inh = inhibitors of TROY-driven NF-kB signaling, primary screen, Q293 LMP1-TROYcd cells, NF-kB luciferase, uHTS; Q293 LMP1-TROYcd NF-kB luciferase reporter, 4 h; inhibition, % at 10 µM; actives 0.98% (n = 360,000);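 active = compounds whose plate-normalised and pattern-corrected inhibition of the luciferase reporter signal at the single screening dose is 50% or more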
LGR2 inh = inhibitors of bursicon-induced LGR2 CRE-luciferase signal, primary screen, cell-based, HEK293, CRE-luciferase reporter, bursicon stimulation; inhibition, % at 9.99 µM; actives 0.35% (n = 380,000); bursicon-stimulated, 4 h; Drosophila bursicon receptor LGR2 (rickets); AID 720647, 2013;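 active = drop in luminescence signal, shown as inhibition above about 50% in the replicate tests, limit read from the data, passing the limit was not always enough; inconclusive = probably only some replicates passing the limit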;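 note: agonist challenge used bursicon conditioned medium at about half maximal strength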
TWEAK-Fn14 inh = inhibitors of TWEAK-Fn14 signaling, primary screen, luciferase reporter cells, uHTS | TWEAK-stimulated Fn14 reporter cells, luciferase luminescence, 8 h | inhibition, % at 10 µM | actives 2% (n = 360,000); in the data active = inhibition above about 50%
HSP90 inh = HSP90 inhibitors, primary screen, cell lysate, luminescence. Heat shock protein HSP 90 (rabbit reticulocyte lysate; luciferase refolding). Rabbit reticulocyte lysate, luciferase refolding luminescence, 3 h. inhibition, % at 5.6 µM. actives 0.91% (n = 290,000);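 active = inhibition above the screen-wide mean plus 3 SD, computed separately per campaign, cut at about 16% in these data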;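 note: inhibitors lower the luminescence because luciferase stays unfolded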
Hits are given with their value; . = inactive; ? = inconclusive; / = not tested or not shown. This is a sample that favours compounds with a hit; in the whole collection about 2.2% have one here.

SMILES	TROY NFkB inh	LGR2 inh	TWEAK-Fn14 inh	HSP90 inh
COc1cccc(CNc2nc3cc(-c4cccc(Cl)c4)sc3c(=O)n2C)c1OC	.	.	50	/
S=C(Nc1ccccc1)Nc1ccc(Cl)cc1Cl	.	/	.	.
c1ccc(COc2ccc(OCCCN3CCCC3)cc2)cc1	.	?	51	.
CSc1nc2ccc(N3C(=O)C4CCCCC4C3=O)cc2s1 (stereo not given)	.	/	107	.
COC(=O)c1ccc(COc2ccc3ccc(=O)oc3c2)o1	.	.	.	.
N#Cc1ccc(NC(=O)Nc2ccc(Oc3ccc(NC(=O)Nc4ccc(C#N)cc4)cc3)cc2)cc1	62	.	105	.
O=S(=O)(c1cccs1)N1CCN(CC(O)COc2cc(Cl)ccc2Cl)CC1 (stereo not given)	51.6	.	.	.
C[C@H]1CN([C@@H](C)CO)C(=O)Cc2cc(NC(=O)Nc3ccc(F)cc3)ccc2O[C@H]1CN(C)C(=O)Nc1ccc(F)cc1	/	.	/	/
O=C1c2cccc3cccc(c23)C(=O)N1Cc1cccnc1	.	.	.	.
CC(=O)NC1CC2CCCC(C1)N2S(=O)(=O)c1cccc(F)c1 (stereo not given)	.	/	104.5	.
CCCCN(CC)C(=S)Nc1ccc2nc(N3CCN(C)CC3)cc(C)c2c1	67.8	.	54.8	27.7
C#CCOCCOCCOCCNc1nc(N2CCN(C(=O)CCCCCCCCCCNC(=O)[C@@H](CCSC)n3cc(CCO)nn3)CC2)nc(N2CCN(C(=O)CCCCCCCCCCNC(=O)[C@@H]([C@H](C)O)n3cc(C)nn3)CC2)n1	.	.	.	/
CN=Cc1nc(-c2ccccc2)oc1O	.	/	.	.
NNC(=O)c1ccc(N2CCc3ccccc32)c([N+](=O)[O-])c1	.	.	.	.
CCCC(C)c1nnc(NC(=O)CCS(=O)(=O)c2ccccc2)s1 (stereo not given)	.	.	57	.
O=S(=O)(c1ccc(F)cc1)N1CC[C@@H]2[C@H](CO)Nc3ccc(-c4ccc(F)cc4)cc3[C@@H]21	/	.	/	/
O=C(O)c1ccc(N/N=C/c2ccc(F)c(F)c2)cc1	.	/	67	.
CC(=O)Nc1ccc2nc(NC(=O)c3cccs3)sc2c1	.	.	.	.
COC(=O)[C@@H]1[C@@H](CO)[C@@H]2Cn3c(ccc(-c4ccccc4)c3=O)[C@@H]2N1Cc1ccccc1F	/	.	/	/
CC(C)NC(=O)Nc1ccc2c(c1)C(=O)N([C@@H](C)CO)C[C@H](C)[C@@H](CN(C)Cc1ccc(C(F)(F)F)cc1)OCCCC[C@H](C)O2	/	.	/	/
Nc1cc(=O)[nH]c(SCc2cccc3ccccc23)n1	.	.	.	.
COc1cccc(C(=O)/C=C/Nc2ccc(S(=O)(=O)Nc3ccc(C(C)=O)cc3)cc2)c1	.	.	.	.
FC(F)(F)c1nc(-c2cccs2)ncc1-c1nnnn1-c1ccc(Cl)cc1	66.4	/	98.7	.
CCN1C(=O)CS/C1=N\S(=O)(=O)c1ccc(Cl)cc1	.	.	.	.
COc1ccc2cc3c(N)nn(C(=O)c4ccc(Cl)c([N+](=O)[O-])c4)c3nc2c1	.	/	54.7	.
SMILES	TROY NFkB inh	LGR2 inh	TWEAK-Fn14 inh	HSP90 inh
O=C1C=C(Nc2ccc(O)cc2)C(=O)c2ccccc21	.	.	.	.
CCn1c(=NC(=O)c2ccc(S(=O)(=O)N3CCOCC3)cc2)sc2cccc(OC)c21	.	/	60	.
c1ccc(N2CCN(c3ncnc4sc5c(c34)CCC5)CC2)cc1	.	/	58.8	.
COc1ccc2c3c([nH]c2c1)[C@H](CO)N(C(=O)c1ccc(F)cc1)CC31CN(C)C1	/	.	/	/
CCOC(=O)Nc1ccc([N+](=O)[O-])cc1OC	.	/	.	.
COc1ccc(C(=O)/C=C/Nc2ccc(S(=O)(=O)Nc3cccc(C(C)=O)c3)cc2)cc1	.	.	79	.
COc1ccc(C(=O)CC(=O)C(=O)Nc2ccc(C)cc2Cl)cc1	.	.	51.6	.
Oc1ccc(-c2cnns2)c(O)c1	.	.	63.0	.
C=CC(C)(C)c1c(O)c(CC=C(C)C)c(O)c2c(=O)c3ccc(O)c(O)c3oc12	.	/	76	/
COc1ccccc1CN(Cc1nc2ccccc2c(=O)[nH]1)S(=O)(=O)c1ccc2ccccc2c1	.	?	55.0	.
CC1C(=O)C(C)C(c2ccc(Br)cc2)NC1c1ccc(Br)cc1 (stereo not given)	.	.	.	.
C[C@@H]1CN([C@H](C)CO)C(=O)c2cc(N(C)C)ccc2O[C@@H](C)CCCCO[C@@H]1CN(C)C(=O)Nc1ccc(F)cc1	/	.	/	/
CCc1ccc(CNc2ccc3c(c2)ncn3C(C)(C)C)cc1	66.0	.	81.6	.
CC1=NN(C(N)=S)C(=O)C1N=Nc1ccc(S(N)(=O)=O)cc1 (stereo not given)	.	.	.	.
Cc1ccc(Sc2c([N+](=O)[O-])c(=O)n(C)c3ccccc23)cc1	67.8	.	.	.
CC(=O)Nc1ccccc1C(=O)C(=O)Nc1cccc(C(=O)NC2CC2)c1	.	.	.	.
Brc1ccc(-c2ncc(-c3ccccc3)cn2)cc1	.	/	52	.
CC(C)(C)OC(=O)NCCCCCNC(=O)c1nc[nH]c1C(=O)NCCCCCNC(=O)OC(C)(C)C	58	102	65	/
O=S(=O)(Nc1nc2ccccc2nc1N1CCc2ccccc2C1)c1ccc(Br)cc1	.	.	78.1	16.8
N#C[C@@H]1[C@H](c2ccc(C#Cc3ccccc3F)cc2)[C@@H](CO)N1C(=O)C1CCCC1	/	66	/	/
CCOC(=O)c1c(S(=O)(=O)N2CCCC(C(=O)Nc3ncccc3C)C2)c(C)n(C)c1C (stereo not given)	.	.	.	.
CC(C)NC(=O)Nc1cccc2c1O[C@H](CN(C)S(=O)(=O)c1ccccc1)[C@H](C)CN([C@@H](C)CO)C2=O	/	.	/	/
N#C/C(N=Nc1ccccc1O)=N\Nc1ccccc1O	.	.	87.5	/
